Marburg entry inh – blocks Marburg virus binding to or entry into cells; Marburg virus pseudotyped entry inhibition, cell reporter; Potency, µM (highest dose often 37.8 µM), without a hit: at the highest dose activity change, negative = inhibition, hits mostly inhibitors; hit rate 1.8% among 300,000; AID 540276; calls by dose curve; tested in HEK293 cells
LASV entry inh – inhibitors of Lassa virus binding or cell entry; Lassa virus pseudotype entry inhibition, cell reporter; Potency, µM (titrated, usually from 37.9 µM), for the others: top-dose activity change, negative = inhibition, actives largely listed as inhibitors; hit rate 1.2% among 300,000; calls by dose curve; tested in HEK293 cells; further: nearly all actives have a fitted effect of over 50% in size
VACV Venus inh – vaccinia inhibition (Venus reporter); Vaccinia virus Venus reporter expression, fluorescence; Potency, µM (series often up to 36.5 µM), for the others: at the top dose activity change, negative = inhibition, usual class: inhibitors; AID 720580; hit rate 0.46% among 330,000; calls by dose curve; tested in A549 cells; further: nearly all actives have a fitted effect of over 30% in size
HCV inh – inhibitors of hepatitis C virus infection; AID 651820; Huh7.5.1 HCVcc-Cre infection, luciferase reporter, 44 h; Potency, µM (titrated, usually from 41.8 µM), for the others: at the top dose activity change, negative = inhibition, most hits filed as inhibitors; hit rate 3.4% among 340,000; active means well fitted inhibition curve with a large enough effect; inconclusive means small, poorly fitted or top-dose-only effect, or another doubt; inactive means no such curve, though single readings can be large or run the other way
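After 44 h co-culture of compound, cells and HCVcc-Cre (~0.5 moi), substrate is added for 15 min at room temperature and luciferase measured over 15 sec. Cells were seeded at 1,000/well and pre-cultured 4 h.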
Vaccinia mCherry – vaccinia inhibition (mCherry reporter); Potency, µM (highest dose often 36.5 µM), inactives show top-dose activity change, negative = inhibition, hits mostly inhibitors; Vaccinia virus mCherry reporter infection, fluorescence; hit rate 0.63% among 310,000; AID 720579; calls by dose curve; tested in A549 cells; further: nearly all actives have a fitted effect of over 35% in size
* = called active by the depositor; i = inactive; ? = inconclusive; . = no result given; ! = not confirmed by another sample; [ ] = remark or other dose. Rows were chosen to be rich in hits. Some 4.6% of all compounds tested hit in one or more screens of this group. On the % scale 0 is the no-effect control and ±100 the full control effect; potency means the concentration at half of the fitted maximal effect.

SMILES	Marburg entry inh	LASV entry inh	VACV Venus inh	HCV inh	Vaccinia mCherry
O=C(N/N=C\c1c(O)ccc2ccccc12)c1ccc(S(=O)(=O)N2CCCCC2)cc1	1.26µM*	?	0.1%	5.01µM*	-9.3%
Cc1c(CN2CCC(C(=O)Nc3ccc(Oc4ccccc4)nc3)CC2)cnn1C	.	.	.	-29.7%	.
O=C1[C@H]2[C@H]3[C@H](O)[C@H](O)C/C(=N\OCc4ccccc4)[C@@H]3CC[C@H]2C(=O)N1C[C@@H]1CCCO1	6.1%[14.2 µM]	.	.	.	.
O=C(CSc1nnc(-c2ccccc2)c(-c2ccccc2)n1)NCCc1ccccc1	.	-7.3%[46.1 µM]	16.7%	.	12.6%
CCCCCCCCCCCCCCCCC(C(=O)O)C(O)(CC(=O)O)C(=O)O (stereo unspecified)	?	-0.5%	.	.	.
Cc1ccccc1Cn1ccc(NC(=O)CCSc2nc(-c3ccco3)cc(C(F)(F)F)n2)n1	1.12µM*!	-27.5%	7.6%	3.16µM*	.
O=C(N/N=C/c1ccc[nH]1)c1c[nH]c2ccccc12	.	.	.	0.891µM*	.
CN(C)CCCNc1oc(/C=C/c2ccc(F)cc2)nc1C#N	?	?	-2.3%	.	-11.9%
CC(=O)c1ccccc1OCC(O)CN1CCN(c2ccccn2)CC1 (stereo unspecified)	-5.0%[46.1 µM]	3.6%[46.1 µM]	-8.9%	3.7%	-2.2%
Cc1ccc(-c2cc3nn(-c4ccccc4)c(N)c3c(=O)o2)cc1	-26.0%	11.8%	.	10µM*	.
CN(c1cccc(NC(=O)c2ccc(N(C)S(=O)(=O)c3ccccc3)cc2)c1)S(C)(=O)=O	16.4µM*	?	.	8.91µM*	.
Cc1ccc(C)c(N2C(=O)N(Cc3cc(=O)n4ccccc4n3)c3ccccc3S2(=O)=O)c1	.	?	-10.8%	.	-8.8%
O=C(CCCn1c(=O)[nH]c2cc(Cl)ccc2c1=O)NCCCN1CCN(c2ccc(F)cc2)CC1	.	.	.	7.94µM*	.
O=C1NC(c2cc3ccccc3nc2Cl)Nc2ccccc21 (stereo unspecified)	7.3%	?	-10.7%	9.5%	-14.2%
Cc1cccc(-c2c3c(=O)n(C)c(=O)n(C)c3cn2-c2cc(N)c(Cl)cc2Cl)c1	?	?	-10.1%[7.34 µM]	.	-7.0%[7.34 µM]
CCCCC(CC)CNC(=O)c1ccc2c(=O)n(CCOC)c(=O)[nH]c2c1 (stereo unspecified)	2.82µM*	?	12.3%	.	1.5%
CCN(CC)S(=O)(=O)c1ccc2c(c1)N(CC(=O)Nc1ccc(C)cc1C)C(=O)C1CCCN21 (stereo unspecified)	.	22.9%[46.1 µM]	-19.7%	.	-3.7%
COc1ccc(CCNC(=O)C(=O)NCC2OCCN2S(=O)(=O)c2ccc(Cl)cc2)cc1 (stereo unspecified)	.	.	-22.1%	11.2µM*	?
C[C@]12c3[nH]c4ccc(Cl)cc4c3CCN1C(=O)[C@@H](CC(=O)NCc1cccc(C(F)(F)F)c1)C[C@@H]2C(=O)N1CCCCC1	.	.	?	25.1µM*	?
COc1ccc(C(C)=O)cc1COc1ccc(-n2cnnn2)cc1	-12.6%	-4.0%	-24.0%	10µM*	.
CCN1Cc2c(/C=C/c3ccccc3)nc3ccc(OC)cc3c2N(c2cccc(Cl)c2)C1	.	.	?	17.8µM*	?
c1ccc(CN2C3=NCCN3c3ccccc32)cc1	?	5.1%	4.7%	?	i
O=C(NC1CCCCC1)C(c1ccc2ncccc2c1)N(Cc1ccccc1)C(=O)c1cccs1 (stereo unspecified)	5.8µM*	-14.6%	-23.1%	?	-0.1%
O=C(NCCCn1ccnc1)[C@H](Cc1ccccc1)N1C(=O)c2ccccc2C1=O	0.9%	.	.	.	.
O=C(Nc1ccccc1N1CCCCC1)c1ccc(-c2cccc(Cl)c2)o1	?	6.5%	0.3%	-36.4%	-11.5%
SMILES	Marburg entry inh	LASV entry inh	VACV Venus inh	HCV inh	Vaccinia mCherry
COc1ccc([N+](=O)[O-])cc1NC(=O)C(C)Sc1nc(-c2ccccc2)cs1 (stereo unspecified)	?	-8.9%	-7.4%	12.6µM*	-16.7%
Nc1c(-c2nc(-c3ccncc3)no2)nnn1CC(=O)Nc1ccccc1	.	7.1%[46.1 µM]	-12.6%	.	-12.1%
CN(C)CCNc1ncnc2oc(-c3ccccc3)c(-c3ccccc3)c12	.	.	.	3.16µM*	.
O=C(OCc1c(F)cccc1Cl)c1cnc(Cl)c(Cl)c1	-6.0%[46.1 µM]	15.3%[46.1 µM]	0.0%	10µM*	2.9%
Cc1nc(N2CCN(C)CC2)c2c3c(sc2n1)CCCC3	.	.	.	-15.8%	.
Cc1ccc(Nc2ccc(S(=O)(=O)N3CCOCC3)cc2[N+](=O)[O-])cc1C	?	?	-22.5%	17.8µM*	-23.2%
CC(=O)c1c(C)[nH]c(C(=O)CSc2nc3ccc(C)cc3[nH]2)c1C	-29.6%	-4.9%	-15.1%	?	.
Cc1ccc2c(c1)CN(CCNC(=O)c1n[nH]c3c1CCCC3)CC(C)O2 (stereo unspecified)	.	.	-5.7%	.	-9.7%
COc1ccc(CNC(=O)c2cc3c(=O)n4ccccc4nc3n(Cc3ccco3)c2=N)cc1	6.4%	.	.	.	.
CC(=O)N1CCN(CC(=O)Nc2ccccc2Sc2ccccc2)CC1	?	10µM*	-18.5%	4.8%	-18.3%
COc1ccc(NC(=O)c2ccco2)cc1NC(=O)c1cccc(OC(C)C)c1	?	10.3µM*	.	?	.
O=C(COc1ccccc1)Nc1cccc(-c2nc3cc4ccccc4cc3[nH]2)c1	?	?	.	7.08µM*	.
NS(=O)(=O)c1ccc(N2N=C(c3ccccc3)CC2c2ccccc2Cl)cc1 (stereo unspecified)	.	.	?	31.6µM*	?
CN(C)S(=O)(=O)c1cccc(NC(=O)c2cccc(NS(=O)(=O)c3ccccc3)c2)c1	?	?	-17.2%	12.6µM*	-21.7%
Cn1cc(C(=O)NCc2ccc(Cl)cc2)c(=O)c2cc(S(=O)(=O)N3CCCCCC3)ccc21	11.6%[46.1 µM]	12.3%[46.1 µM]	-18.8%	.	?
O=C(c1cc(-c2ccccc2)on1)N1CCOc2ccc(CN3CCN(c4ccccn4)CC3)cc2C1	.	.	-18.5%	.	i
C=CCOC(=O)Nc1c(C(=O)OC)[nH]c2ccccc12	?	-5.5%	15.3%	10µM*	.
CC#C[C@H](C)[C@@H](OCOC)[C@H](C[C@H](C)Cc1cc(Br)cc(OCc2ccccc2)c1OC)OC	-10.3%[14.2 µM]	.	.	.	.
CC(=O)Nc1ccc(/C(C)=N/Nc2nc(N3CCOCC3)nc(N3CCOCC3)n2)cc1	?	10.8%	-3.0%	-30.5%	-3.8%
COc1ccc(-c2ccc3c(N)c(C(=O)NCc4ccc(C)cc4)sc3n2)cc1	-2.3%[46.1 µM]	?	-25.4%	.	?
O=C(NCc1ccccc1CN1CCCC1)c1ccc(Cl)c(S(=O)(=O)N2CCCC2)c1	?	-17.3%	-23.4%	12.6µM*	-10.4%
O=C(c1cncs1)N(Cc1cc2cc3c(cc2nc1N1CCOCC1)CCC3)CC1CCCO1 (stereo unspecified)	.	.	-2.3%	.	-7.2%
CC(=O)Nc1cccc(NC(=O)CCNC(=O)c2ccccc2)c1	26.3%	-3.3%	-7.9%	3.16µM*	-10.9%
